The structures appear in SMILES notation. Results filed as inconclusive are left out. The source made the active and inactive calls. How the source made its calls: active means hit-call score of the fitted dose curve at least 0.9, where 1 is the maximum; inconclusive means response in the unintended direction; inactive means score below 0.9.

Sequence of rat Acetylcholinesterase (AChE), Ache (gene 83817) (P37136 whole entry, looked up): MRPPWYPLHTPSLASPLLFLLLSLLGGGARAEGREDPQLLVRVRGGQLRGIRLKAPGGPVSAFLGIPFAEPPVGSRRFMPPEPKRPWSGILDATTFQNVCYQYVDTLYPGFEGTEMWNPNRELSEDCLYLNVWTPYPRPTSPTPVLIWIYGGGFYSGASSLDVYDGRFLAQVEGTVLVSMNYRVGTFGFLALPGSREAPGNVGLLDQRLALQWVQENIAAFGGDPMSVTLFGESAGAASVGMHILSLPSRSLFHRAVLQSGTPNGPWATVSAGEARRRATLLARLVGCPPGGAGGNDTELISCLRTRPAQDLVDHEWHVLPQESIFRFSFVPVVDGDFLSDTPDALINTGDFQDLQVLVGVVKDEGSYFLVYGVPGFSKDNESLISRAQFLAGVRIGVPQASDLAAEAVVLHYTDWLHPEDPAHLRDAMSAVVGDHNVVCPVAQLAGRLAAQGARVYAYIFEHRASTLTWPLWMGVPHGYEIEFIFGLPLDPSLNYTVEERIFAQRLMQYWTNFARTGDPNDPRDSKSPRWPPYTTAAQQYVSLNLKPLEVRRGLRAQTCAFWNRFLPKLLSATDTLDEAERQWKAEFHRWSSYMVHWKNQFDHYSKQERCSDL

In the test the target is rat Acetylcholinesterase (AChE), Ache (gene 83817) (UniProt P37136). Description: NVS_ENZ_rAChE: NovaScreen (NVS) Enzymatic Assay for rat Acetylcholinesterase (AChE) (AID 2283233). The procedure:
NVS_ENZ_rAChE is a biochemical, single-readout assay that uses extracted gene-proteins from Rat brain membranes in a tissue-based cell-free assay. Measurements were taken 0.33 hour after chemical dosing in a 96-well plate.NVS_ENZ_rAChE is one of one assay component(s) measured or calculated from the NVS_ENZ_rAChE assay. It is designed to make measurements of enzyme activity, a form of enzyme reporter, as detected with absorbance signals by Colorimetric technology.Data from the assay component NVS_ENZ_rAChE was analyzed into 1 assay endpoint. This assay endpoint, NVS_ENZ_rAChE, was analyzed in the positive analysis fitting direction relative to DMSO as the negative control and baseline of activity. Using a type of enzyme reporter, loss-of-signal activity can be used to understand changes in the enzymatic activity as they relate to the gene Ache. Furthermore, this assay endpoint can be referred to as a primary readout, because this assay has produced multiple assay endpoints where this one serves a enzymatic activity function. To generalize the intended target to other relatable targets, this assay endpoint is annotated to the esterase intended target family, where the subfamily is acetylcholinesterase.
Binding assays used specific radioligands (tritiated, iodinated) with non-radioactive competitive displacement ligands in agonist or antagonist protocols (as indicated) and various reference compounds and inhibitors to titrate specific binding to receptors and transporters. Most enzyme assays (CYPs, kinases, phosphatases, proteases, HDACs) used recombinant protein and specific substrates (fluorescence mostly, some colorimetric and radioactive) and inhibitors, followed by a biochemical separation of substrate and product. All assays for the biochemical HTS were initially run in duplicate at a single concentration (10 uM for CYP450 assays and 25 uM for all others). Assay-chemical combinations meeting a pre-defined threshold (e.g., 30% inhibition and other criteria defined below) were then run in singleton concentration-response format with maximum concentration of 20 uM for CYPs and 50 uM for all others. Each assay was run with positive and negative controls, and concurrent controls on every plate. The follow-up (secondary) screen tested active chemical-pairs in concentration series, as well as a few additional assays not tested in the primary screen, some selected negative inactives, and several cases re-run in the concentration series for confirmatory purposes.
What is called AC50 is the midpoint of the concentration-response curve, whichever way the signal moves. For the molecule `O=c1[nH]c2ccc(S(=O)CCN3CCC(Cc4ccc(F)cc4)CC3)cc2o1` (stereo not given), the AC50 is 5.31 µM (active).
Regarding `O=Cc1ccccc1C=O`, the result was inactive.
On to `COCCOc1cc2cc(C(=O)NC3CCN(C(C)C)CC3)n(CC(=O)Nc3ccc(Cl)cn3)c2cn1`, for which the concentration at half-maximal activity (AC50) was 19 µM (active).
The same measure, in the same setting: as for `CN(C)C(=O)C1(N2CCCCC2)CCN(CC[C@@]2(c3ccc(Cl)c(Cl)c3)CN(C(=O)c3ccccc3)CCO2)CC1`, the figure is 9.53 µM (active); as for `O=S1(=O)CC(Cl)(Cl)C(Cl)(Cl)C1`, 26.1 µM (active).
As to `c1ccc(Oc2ccccc2)cc1`, the result was inactive.
With `CCOC(=O)c1ccc(C2CCC(NC[C@H](O)COc3ccc(O)c(NS(C)(=O)=O)c3)CC2)cc1` (stereo not given in full), the AC50 was 15 µM (active).
As to `O=C(Nc1ccc(Cl)cc1)Nc1ccc(Cl)c(Cl)c1`, the outcome was inactive.
Turning to `CCN(CC)CCNc1ccc(CNC=O)c2sc3ccc(OC)cc3c(=O)c12`, the concentration at half-maximal activity (AC50) was 15.7 µM (active).
Consider `Nc1ccc(N)c([N+](=O)[O-])c1`, for which the molecule was classed as inactive.
On to `CN(C)c1ccc(C(=C2C=CC(=[N+](C)C)C=C2)c2ccc(N(C)C)cc2)cc1`, for which the AC50 was 17.1 µM (active).
Same read-out and setting: as for `NCc1cccc(C2CCN(C(=O)c3ccc(C#Cc4ccccc4F)o3)CC2)c1`, the figure is 11.3 µM (active).
As to `CC(C)=CCC/C(C)=C\CO`, the molecule was classed as inactive.
On the same count and under the same terms, for `CCCCCCCCCC` the value was “inactive”.
As to `COc1cc(C(C)C)c2c(c1)S(=O)(=O)N(COc1cc(=O)n3cccc(OCCN4CCCCC4)c3n1)C2=O`, the AC50 is 6.25 µM (active).
For the molecule `CCCCc1oc2ccccc2c1C(=O)c1cc(I)c(OCCN(CC)CC)c(I)c1`, the call was inactive.
For `Cc1nccn1-c1ccc(Sc2cccc(C3(C(N)=O)CCOCC3)c2)cc1`, the outcome was inactive.
With `CNS(=O)(=O)c1cc(C(=O)N2CCC(CCN3C4CCC3CC(n3c(C)nc5ccccc53)C4)(c3cccc(F)c3)CC2)c(Cl)cc1F` (stereo not given), the molecule was called inactive.
Same read-out and setting: as for `NC(=O)Cn1c(=O)cc(CCN2CCN(c3nccc4sccc34)CC2)c2ccc(F)cc21`, the entry is “inactive”.
`COc1ccc2cc(S(=O)(=O)N[C@H](CC(=O)N[C@H](Cc3ccc(CN4[C@H](C)CCC[C@@H]4C)cc3)C(=O)N(C)C(C)C)c3ccc4c(c3)OCO4)ccc2c1`: the concentration at half-maximal activity (AC50) is 30.6 µM (active).
On the same count and under the same terms, as for `CSC(=O)c1cccc2nnsc12`, the figure is 1.32 µM (active).
With `S=C([S-])NCCNC(=S)[S-].[Mn+2]`, the molecule was classed as inactive.
With `CC(C)CCCCCCOC(=O)C1CCCCC1C(=O)OCCCCCCC(C)C` (stereo not given), the molecule was classed as inactive.
Regarding `Clc1cc(Cl)c2c(c1)N=C1CCCCCN1C2`, the AC50 is 0.463 µM (active).
With `NC(=O)N(O)[C@@H]1C=C[C@H](Oc2cccc(Oc3ccc(F)cc3)c2)C1`, the molecule was called inactive.
The same measure, in the same setting: for `CN1CCN(Cc2cc(-c3ccc4[nH]c(=O)oc4c3)co2)[C@@H](c2ccc(F)cc2)C1` the value was “inactive”.
For `O=C1c2c(O)ccc(Nc3ccc(CCO)cc3)c2C(=O)c2c([N+](=O)[O-])ccc(O)c21`, the AC50 is 1.91 µM (active).
Same read-out and setting: for `CC[C@H]1CC[C@H](NCc2cc3c(cc2OC)[C@H]2C[C@H]2C(=O)N3C)[C@H](c2ccccc2)N1` the value was 15.7 µM (active).
Turning to `CCCCCCCC=O`, the molecule was called inactive.
For `CCCCCCCCCCCCCC[N+](C)(C)C`, the AC50 is 21.3 µM (active).
For the molecule `CCCCCCCC(=O)O`, the call was inactive.
Same read-out and setting: for `S=C(S)NCCNC(=S)S.[Mn+2].[S-]C([S-])=NCCN=C([S-])[S-].[Zn+2]` the value was “inactive”.
Regarding `CN[C@H]1CC[C@@H](c2ccc(Cl)c(Cl)c2)c2ccc(S(N)(=O)=O)cc21`, the AC50 is 25 µM (active).
The same measure, in the same setting: for `O=C1OC2(c3cc(Br)c(O)c(Br)c3Oc3c2cc(Br)c(O)c3Br)c2c(Cl)c(Cl)c(Cl)c(Cl)c21` the value was 2.75 µM (active).
The same measure, in the same setting: for `S=C(NC1CCCCC1)NC1CCCCC1` the value was 17.2 µM (active).
`CCn1nc(C)c2c1C(=O)NCC(c1ccc(O)cc1)=N2`: the result was inactive.
Still for that read-out and setting: as for `Cc1cc(CCN2CCN(c3nsc4ccccc34)CC2)cc2c1NC(=O)CC2(C)C`, the entry is “inactive”.
For `N=C(N)c1ccc(OCCCCCOc2ccc(C(=N)N)cc2)cc1`, the AC50 was 21.9 µM (active).
Take `CCOC(=O)C1=NOC(c2ccccc2)(c2ccccc2)C1`: the molecule was classed as inactive.
Still for that read-out and setting: as for `CCCC(=O)OCCC(C)C`, the entry is “inactive”.

Source of the values: PubChem BioAssay (EPA / NIEHS).
